An excerpt weighted towards active compounds, which were near 2.8% of everything screened.
HTT ATP protect: cytoprotection in Huntington HTT-Q103 PC12 cell model; hit rate 0.14% among 230,000; Potency, µM (doses to about 56.4 µM), usual class: activators; PC12 HTT-Q103 induced, cytoprotection, ATP luminescence, 40 h; further: nearly all actives have a fitted effect of over 45% in size
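Readout: ATPlite luminescence (ATP level). Model: stable PC12, inducible Htt exon1 Q103-GFP. Inducer: tebufenozide, 100 nM final. Compounds: dose series. No G418 in medium.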
HttQ103 aggreg: mutant huntingtin aggregation inhibition. AID 1688. hit rate 1.1% among 220,000. PC12 HttQ103-GFP aggregates, Acumen cytometry, 40 h. Potency, µM (series often up to 46.1 µM), actives largely listed as inhibitors; further: nearly all actives have a fitted effect of over 60% in size
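Ecdysone-promoter PC12 model expressing HTT exon 1 Q103 fused to GFP, induced by tebufenozide at 100 nM final. Compounds titrated; aggregates sized 1–25 µm scored on a 488 nm laser cytometer.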
HepG2 tox-1: HepG2 cytotoxicity, counter-screen for TGF-b inhibitors; HepG2 CAGA-GFP viability, ATP luminescence, 18 h; Potency, µM (highest dose often 46.1 µM), usual class: cytotoxic; hit rate 0.76% among 410,000; AID 588856
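HepG2 CAGA-GFP cells (1000/well, DMEM with 1% FBS) received compound, then TGF-beta at 500 pg/mL final, and were incubated 18 hours at 37 degrees C. Viability was read by CellTiter-Glo luminescence. Media-only wells were set as complete cell-killing and DMSO as no toxicity.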
S2 tox: reduces viability in counter-screen for ATXN expression inhibitors | AID 651635 | S2 cells (HEK-293 line with an ATXN2-luciferase reporter) viability, CellTiter-Fluor protease fluorescence, 24 h | Potency, µM (top dose mostly 56.7 µM), usual class: cytotoxic | hit rate 0.49% among 400,000; further: nearly all actives have a fitted effect of over 40% in size
ATXN2 expr inh: inhibitors of ATXN2 expression; hit rate 0.72% among 360,000; HEK-293 ATXN2-luciferase reporter, luminescence, 24 h; Potency, µM (highest dose often 57 µM), actives largely listed as inhibitors; further: nearly all actives have a fitted effect of over 55% in size
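ATXN2-luciferase reporter cells (luciferase flanked by upstream and downstream ATXN2 gene portions) were treated 24 h at 37 °C with compounds at up to 57 uM. SteadyGlo luminescence gave expression; GF-AFC fluorescence gave viability.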
TGFb inhibitor: TGF-b pathway inhibition. HepG2 CAGA-GFP TGF-b/SMAD3 reporter, GFP fluorescence, 18 h; TGF-beta stimulated, 500 pg/mL final. Potency, µM (series often up to 46.1 µM), hits mostly inhibitors. hit rate 1.2% among 410,000. AID 588855; further: nearly all actives have a fitted effect of over 65% in size
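First, reporter cells (HEPG2 CAGA-GFP) rested 2 h at 37 degrees C. Next, compounds were pinned in and TGF-beta added to 500 pg/mL final. After 18 h, GFP was imaged per cell and summed per well.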
TGFb confirm: confirmation of TGF-b signaling inhibitors in HepG2 reporter cells; shares compounds with TGFb inhibitor; HepG2 CAGA-GFP TGF-b reporter, GFP fluorescence, 18 h; cells stimulated with TGF-beta, 500 pg/mL; Potency, µM (doses to about 46.1 µM), actives largely listed as inhibitors; hit rate 63% among 1,600; AID 720534; further: nearly all actives have a fitted effect of over 65% in size
HepG2 tox-2: HepG2 cytotoxicity, TGF-b inhibitor counterscreen; Potency, µM (doses to about 46.1 µM), actives largely listed as inhibitors; HepG2 CAGA-GFP viability, ATP luminescence, 18 h; cells stimulated with TGF-beta, 500 pg/mL; hit rate 27% among 1,600; shares compounds with TGFb inhibitor; further: nearly all actives have a fitted effect of over 70% in size
CCL64 TGFb inh: orthogonal confirmation of TGF-b inhibitors in CCL64 cells. shares compounds with TGFb inhibitor. CCL64 CAGA-GFP reporter, TGF-b stimulated, GFP fluorescence, 18 h. Potency, µM (highest dose often 46.1 µM), usual class: inhibitors. hit rate 41% among 1,600. AID 720536; further: nearly all actives have a fitted effect of over 65% in size
TGFb COP inh: TGF-b inhibition validated with COP promoter. shares compounds with TGFb inhibitor. HepG2 COP-GFP TGF-b reporter, GFP fluorescence, 18 h; cells stimulated by added recombinant TGF-beta. Potency, µM (doses to about 46.1 µM), usual class: inhibitors. hit rate 3% among 1,600; further: nearly all actives have a fitted effect of over 70% in size
A number is an active result; [ ] = dose if it differs, or a comment. The call rests on the fitted dose curve; in most records, active means well fitted curve in the direction sought with a large enough effect; inconclusive means small, poorly fitted or top-dose-only effect, or another doubt; inactive means no such curve, though single readings can be large; an effect the other way counts as inactive or inconclusive.

For C=CC[C@H](CC(=O)N(CCO)Cc1ccccc1)C(=O)N[C@H](COC(=O)[C@@H](CC=C)Cc1ccc(F)cc1)Cc1c[nH]c2ccccc12 the results were HepG2 tox-1 inactive, S2 tox inconclusive, ATXN2 expr inh inconclusive, TGFb inhibitor 13µM, TGFb confirm 16µM, HepG2 tox-2 inactive, CCL64 TGFb inh inconclusive and TGFb COP inh inactive.
`CC(C)[C@H]1COCCS(=O)(=O)N1Cc1ccccc1-c1cccc2c1oc1ccccc12` gave HepG2 tox-1 inactive, S2 tox inactive, ATXN2 expr inh inactive, TGFb inhibitor inconclusive, TGFb confirm 9.2µM, HepG2 tox-2 inactive, CCL64 TGFb inh inactive and TGFb COP inh inactive.
For CC1CCN(C(=O)c2[nH]cnc2C(=O)NCc2ccccc2)CC1 the results were HepG2 tox-1 inactive, S2 tox inactive, ATXN2 expr inh inactive, TGFb inhibitor inconclusive, TGFb confirm inactive, HepG2 tox-2 inactive, CCL64 TGFb inh inactive and TGFb COP inh inactive.
Cc1cc(C)c2c(c1)cc(C)c1nnc(SCC(=O)Nc3ccc(S(=O)(=O)N4CCCCC4)cc3)n12 was read as HTT ATP protect inactive[10 µM], HttQ103 aggreg inactive, HepG2 tox-1 inactive, S2 tox inactive, ATXN2 expr inh inactive, TGFb inhibitor inconclusive, TGFb confirm 18µM, HepG2 tox-2 inactive, CCL64 TGFb inh inactive and TGFb COP inh inactive.
`O=[N+]([O-])c1c(Nc2ccccn2)cc(Cl)c2nonc12` gave HTT ATP protect inactive[10 µM], HttQ103 aggreg inactive[9.22 µM], HepG2 tox-1 inactive, S2 tox inconclusive, ATXN2 expr inh 28.2µM, TGFb inhibitor 3.16µM, TGFb confirm 4.61µM, HepG2 tox-2 4.61µM, CCL64 TGFb inh 4.61µM and TGFb COP inh 5.17µM.
Cc1cc(-c2ccnc(-n3ncc(C(=O)NCc4cccnc4)c3C3CC3)n2)c(C)s1 was read as S2 tox inactive.
`CCCCC[C@H](CC(=O)NO)C(=O)N[C@@H](C(=O)N1CCC[C@H]1CO)C(C)C` gave HTT ATP protect inactive[1.9 µM].
Screening Cc1oc2cc(Br)c(O)c(Br)c2c1-c1ccccc1 returned HepG2 tox-1 inactive, S2 tox inactive, ATXN2 expr inh inactive, TGFb inhibitor 10µM, TGFb confirm inconclusive, HepG2 tox-2 inactive, CCL64 TGFb inh inconclusive and TGFb COP inh inactive.
For Brc1ccc(-c2nc3ccccc3s2)s1 the results were HTT ATP protect inactive, HttQ103 aggreg inactive, HepG2 tox-1 inactive, S2 tox inactive, ATXN2 expr inh inactive and TGFb inhibitor inactive.
For COc1ccc(-c2nnn(CC(=O)N3CCN(c4ccccc4OC)CC3)n2)cc1 the results were HTT ATP protect inactive[10 µM], HttQ103 aggreg inactive, HepG2 tox-1 inactive, S2 tox inactive, ATXN2 expr inh inactive, TGFb inhibitor 3.5µM, TGFb confirm inactive, HepG2 tox-2 inactive, CCL64 TGFb inh inconclusive and TGFb COP inh inactive.
